According to PubChem BioAssay (EPA / NIEHS):
Records with an inconclusive call do not appear. Active and inactive are the calls of the source. How the source made its calls: active means hit-call score of the fitted dose curve at least 0.9, where 1 is the maximum; inactive means score below 0.9.

read-out: Cytochrome P450 2C9 (Homo sapiens) (UniProt P11712); experiment: CLD_CYP2C9_48hr: CellzDirect (CLD) Gene Expression Assay for xenobiotic metabolism (CYP2C9) at 48 hours (AID 2283701)
Procedure: CLD_48hr is a cell-based, multiplexed-readout assay that uses hepatocyte, a human liver primary cell, with measurements taken at 48 hours after chemical dosing in a 96-well plate.CLD_CYP2C9_48hr is one of 16 assay component(s) measured or calculated from the CLD_48hr assay. It is designed to make measurements of mRNA induction, a form of inducible reporter, as detected with chemiluminescence signals by Quantitative Nuclease Protection Assay (qNPA) technology.Data from the assay component CLD_CYP2C9_48hr was analyzed at the endpoint, CLD_CYP2C9_48hr, in the positive analysis fitting direction relative to DMSO as the negative control and baseline of activity. Using a type of inducible reporter, gain-of-signal activity can be used to understand changes in the reporter gene as they relate to the gene CYP2C9. Furthermore, this assay endpoint can be referred to as a primary readout. To generalize the intended target to other relatable targets, this assay endpoint is annotated to the cyp intended target family, where subfamily is xenobiotic metabolism.
Human hepatocyte cultures were treated daily for two consecutive days with fresh dosing solutions containing appropriate concentrations of the 320 ToxCast chemicals (chemical identities were blinded to CellzDirect and other ToxCast collaborators), vehicle control (0.2% DMSO), and positive control inducers as summarized in Table 1. Due to the large number of treatment groups and chemicals examined, the ToxCast chemicals were divided into two groups (spanning two independent cultures of hepatocytes from separate donor preparations (Hu778: ToxCast plates 1 and 2; Hu776: ToxCast plates 3 and 4). Each preparation of human hepatocyte cultures was treated with respective vehicle control, medium only control, set of six positive controls/reference chemicals for the five hepatic receptor pathways, and a subset of eight of the ToxCast chemicals (indoxacarb, pyrithiobac-sodium, norflurazon, cyhalofop-butyl, methomyl, thiram, acetochlor, and propiconazole). These replicate data, coupled with internal replicates designed within the blinded ToxCast chemical library, provided additional data to evaluate interindividual differences between hepatocyte preparations and their potential impact on chemical profiles.Cell morphology and integrity were evaluated using phase-contrast microscopy as an indicator of hepatocyte cell health (Tyson & Green, 1987). Cultures for each treatment group (i.e., media, vehicle [0.2% DMSO], positive control inducers [multiple concentrations], and the ToxCast chemicals [multiple concentrations]) were observed and cell morphology was assessed relative to vehicle control cultures at each harvest time point (0, 6, 24, or 48 h). […] Images were evaluated at the conclusion of the study to assess changes in cell integrity and account for the effects of chemical exposure on uncharacteristic changes in concentration-dependent gene expression profiles. The results from these determinations of apparent cytotoxicity were annotated (yes/no) alongside the corresponding qNPA data for reference.At the conclusion of each treatment period, hepatocyte cultures (96-well) were washed with 1 volume of HBSS, lysed by addition of 25 ul ArrayPlate lysis buffer (HTG, Tucson, AZ), and 70 ul/well of Denaturation Oil, denatured by incubation at 95C for 10 min, and frozen at approximately -70C until analysis by nuclease protection assay (qNPA) (Roberts et al., 2007). For qNPA analysis, cell lysates were thawed at 50C for approximately 30 min, qNPA probes were added, and samples were incubated at 95C for 10 min to begin the detection process by denaturing the target RNA, dissociating the duplexes and secondary structure hybridization. At the conclusion of the hybridization period, S1 nuclease reagent was added to each sample to digest all nonprotected nucleotides at 50C for 60-90 min. […]

| SMILES | outcome |
| --- | --- |
| CCOC(=O)[C@H](C)Oc1ccc(Oc2nc3ccc(Cl)cc3o2)cc1 | inactive |
| CCOC(=O)NCCOc1ccc(Oc2ccccc2)cc1 | inactive |
| CC1(C)C(C=C(Cl)Cl)C1C(=O)OCc1cccc(Oc2ccccc2)c1 (stereo not drawn) | inactive |
| COC(=O)c1cccc(C)c1S(=O)(=O)NC(=O)Nc1nc(OCC(F)(F)F)nc(N(C)C)n1 | inactive |
| CCCN(CCC)C(=O)SCC | inactive |
| CCCCC(CC)CN1C(=O)C2C3C=CC(C3)C2C1=O (stereo not drawn) | inactive |
| CCCCCOC(=O)COc1cc(N2C(=O)C3=C(CCCC3)C2=O)c(F)cc1Cl | inactive |
| OB(O)O | inactive |
| CCOC(=O)COc1cc(-n2ncc(C(F)(F)F)c(C)c2=O)c(F)cc1Cl | inactive |
| C#CCOC(=O)[C@@H](C)Oc1ccc(Oc2ncc(Cl)cc2F)cc1 | inactive |
| COC(=O)c1c(Cl)nn(C)c1S(=O)(=O)NC(=O)Nc1nc(OC)cc(OC)n1 | inactive |
| CC(C)(c1ccc(O)cc1)c1ccc(O)cc1 | inactive |
| CCCCCCC(C)OC(=O)COc1nc(F)c(Cl)c(N)c1Cl (stereo not drawn) | inactive |
| COCCO | inactive |
| CCCN(CCC)c1c([N+](=O)[O-])cc(C(F)(F)F)c(N)c1[N+](=O)[O-] | inactive |
| CCCCC(CC)COC(=O)c1ccccc1C(=O)O (stereo not drawn) | inactive |
| COC(=O)c1ccc(I)cc1S(=O)(=O)NC(=O)Nc1nc(C)nc(OC)n1 | inactive |
| c1ccc(Nc2ccccc2)cc1 | inactive |
